TROY NFkB inh: blocks TROY-dependent signaling in reporter cells. Q293 LMP1-TROYcd NF-kB luciferase reporter, 4 h. inhibition, % at 10 µM. 0.98% of 360,000 active;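 active = compounds whose plate-normalised and pattern-corrected inhibition of the luciferase reporter signal at the single screening dose is 50% or more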
TWEAK Fn14 block: TWEAK-Fn14 signaling inhibition. inhibition, % at 10 µM. TWEAK-stimulated Fn14 reporter cells, luciferase luminescence, 8 h. 2% of 360,000 active; in the data active = inhibition above about 50%
C8 TRAIL sens: sensitizes caspase-8 expressing cells to TRAIL | NB7+C8 cells + TRAIL, ATPlite viability luminescence | inhibition (viability loss, TRAIL sensitization), % at 10 µM | 1% of 360,000 active | AID 624354;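 active = compounds causing at least 50% loss of cell viability in the single-dose screen, relative to plate controls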
PPC-1+TRAIL kill: PPC-1 cancer cell killing with TRAIL present | 0.41% of 220,000 active | cell killing (% activity), % at 4 µM or 5 µM | PPC-1 cells + TRAIL, ATPLite viability luminescence;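 active = cell killing above 50% in the first pass at 4 µM, then a duplicate retest at 5 µM averaging 50% or more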;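 also: plate controls were cells with TRAIL plus DMSO for no effect and medium-only wells lacking cells for full effect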
HSP90 refold inh: HSP90 refolding inhibition in rabbit reticulocyte lysate; luciferase refolding luminescence, 3 h; inhibition, % at 5.6 µM; 0.91% of 290,000 active;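 active = inhibition above the screen-wide mean plus 3 SD, computed separately per campaign, cut at about 16% in these data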;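 also: 0% = DMSO wells and 100% = 60 µM geldanamycin wells; inhibitors lower the luminescence because luciferase stays unfolded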
Platelet DG rel: modulates dense granule release in human platelets; human platelet-rich plasma, SFLLRN dense granule ATP release, luminescence; inhibition, %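 (compounds screened at 7.5 µM in platelet-rich plasma)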; 0.22% of 300,000 active;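 active = mean replicate score, as percent of positive control, at or above 50; inconclusive = mean below 50 but at least one replicate at or above 50; inactive = mean and every replicate below 50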
The depositor's hits bear a star; ? = inconclusive; . = no result shown. Sampled rows, rich in hits. Any-hit rate of the full collection: about 3.5%.

SMILES	TROY NFkB inh	TWEAK Fn14 block	C8 TRAIL sens	PPC-1+TRAIL kill	HSP90 refold inh	Platelet DG rel
CCCCc1ccc(NC(=O)c2ccc(NS(C)(=O)=O)cc2)cc1	3	-14	11	3	2	-2
Cc1cc(NC(=O)CSCC(=O)Nc2cc(C(F)(F)F)ccc2N2CCCC2)no1	16	30	17	.	.	-1
COc1ccccc1C1CC(=O)Nc2cc(C)c(C)cc21 (stereo not drawn)	-28	0	21	.	4	16
Cc1cccc(OCC(=O)NC(=S)N2CCCc3ccccc32)c1	39	56*	-12	12	3	3
CS(=O)(=O)N1CCc2cc(-c3csc(NC(=O)Cc4ccccc4)n3)ccc21	50	58*	16	14	4	3
O=C(NCc1cccc(Cl)c1)c1ccc(S(=O)(=O)Nc2cccc(C(F)(F)F)c2)cc1	55*	32	-11	13	0	3
CCOc1ccc(NC(=O)NC(=O)N(C(C)C)S(C)(=O)=O)cc1	-3	-8	11	-5	1	5
O=C1Nc2ccccc2Nc2ncccc21	-12	7	5	12	4	61*
CCS(=O)(=O)c1ncc(Cl)c(C(=O)Nc2ccc(C)cc2)n1	67*	90*	84*	.	-3	-3
COC(=O)c1ccc(CN2C(=O)c3ccccc3S2(=O)=O)cc1	-8	4	8	15	1	11
O=C(CSc1nnnn1C1CC1)N1CCN(c2ccccc2F)CC1	1	-1	-7	.	.	.
COc1c2ccoc2nc2c(OC)c(OCC(OC(C)=O)C(C)(C)O)ccc12 (stereo not drawn)	0	-19	2	-1	-1	0
O=C(Nc1ccc(-n2ccc(C(F)(F)F)n2)cc1)Nc1cccc(Cl)c1	34	72*	18	5	5	3
Oc1ccc(Nc2ncnc3scc(-c4ccccc4)c23)cc1	33	63*	6	14	-1	-1
OC(COCC1COc2ccccc2O1)CN1CCN(c2ccccn2)CC1 (stereo not drawn)	-11	-19	-4	5	19*	-2
Cc1cccc(CS(=O)(=O)c2ncc(Cl)c(C(=O)Nc3nnc(C(C)C)s3)n2)c1	55*	101*	95*	.	5	-13
CCC(CO)Oc1cc(NCc2ccccc2)c2ncn(C(C)C)c2c1 (stereo not drawn)	-32	-3	19	.	.	.
Nc1c(Cl)ncnc1N/N=C/c1ccccn1	.	.	.	20	9	.
CN(C)C(=O)c1ccc(-n2cnc3ccccc3c2=O)cc1	-31	-8	-13	15	-2	3
O=[N+]([O-])c1ccccc1CCc1cnc(Cl)s1	52*	58*	-3	.	1	6
COc1ccc(-c2nc3ccc([N+](=O)[O-])cc3[nH]2)cc1	-8	42	20	24	8	5
Cc1ccc(NC2=C/C(=N/S(=O)(=O)c3cccs3)c3ccccc3C2=O)cc1	60*	94*	95*	38	1	12
C=CCc1c(OC(C)=O)c2ccccc2n(C)c1=O	14	55*	-12	11	-2	4
CN(C(=O)CSc1ncnc2ccccc12)C1CCCCC1	-57	-14	-2	.	.	.
COc1ccccc1OCCn1cc(C(=O)O)c2ccccc21	-25	63*	5	4	1	6
SMILES	TROY NFkB inh	TWEAK Fn14 block	C8 TRAIL sens	PPC-1+TRAIL kill	HSP90 refold inh	Platelet DG rel
COc1cc(N=Nc2ccc3ccccc3c2)ccc1O	-12	-4	13	.	-7	1
CCOC(=O)C1(Cc2cccc(OC)c2)CCCN(C(=O)c2ccc(OC)o2)C1 (stereo not drawn)	-96	98*	-7	.	-2	-3
CCNc1nc(C)nc2c1cnn2C	-8	11	-8	.	.	.
Cn1c(NCC(O)c2ccccc2)nc2c1c(=O)n(Cc1ccc(Cl)cc1)c(=O)n2C (stereo not drawn)	13	20	-5	16	-3	-2
CCc1nnc(N/N=C/c2c(F)cccc2Cl)n1N	6	-9	7	.	-1	3
COc1ccc([C@H]2C[C@@H](n3cc(C4CC4)nn3)[C@H](O)CN2CC2CCCCC2)cc1	-13	9	14	.	.	.
COC(=O)c1ccc(C)c(NC(=O)CSc2nnc3ccccn23)c1	-9	10	4	.	.	.
CN(C)S(=O)(=O)n1cc(/C=C(\NC(=O)c2ccccc2F)C(=O)NCCCN2CCOCC2)c2ccccc21	-18	14	-7	.	-7	1
N#Cc1cc(-c2ccccc2)nc(Oc2ccccc2)n1	48	61*	0	23	2	1
O=C(/C=C/c1cn(-c2ccccc2)nc1-c1cccnc1)c1ccco1	32	80*	1	15	3	-10
Cc1ccc(NC(=O)C2SC(=Nc3ccccc3)C(C(=O)Nc3ccc(Cl)cc3)=C2N)cc1 (stereo not drawn)	-29	-10	3	-6	-1	.
O=C(N/N=C/c1cc(Cl)ccc1O)c1ccccc1Br	-19	-24	53*	20	-1	-1
O=C(O)c1ccccc1NC(=O)C1CCN(S(=O)(=O)c2ccc3c(c2)OCCO3)CC1	3	-33	5	.	.	.
COc1ccc(NC(=O)CSc2nnc(-c3cccc(O)c3)o2)cc1	-27	4	-1	.	-2	7
CCOC(=O)C(=O)CC(=O)c1ccc2c(c1)OCCO2	72*	-4	-1	10	4	8
Cc1ccnc(SCC(=O)N2CCN(C(c3ccccc3)c3ccccc3)CC2)n1	7	7	-8	-5	16*	2
COc1ccc(NC(=O)c2cccc(S(=O)(=O)Nc3ccc(Br)cc3)c2)cn1	45	64*	18	14	5	23
COC(=O)CSc1ncnc2scc(-c3ccccc3)c12	10	8	-3	-2	-1	-1
O=C(CN1CCN(c2ncc(C(F)(F)F)cc2Cl)CC1)NCCNc1ncc(C(F)(F)F)cc1Cl	.	76*	-12	24	4	21
COc1ccc(NC(=O)C2(C)CCN2C(=O)Cc2ccc(Cl)cc2Cl)cc1OC (stereo not drawn)	-4	2	-2	.	.	.
CC(C)Cc1nc2oc3c(NCC4CCCO4)ncnc3c2c2c1CCC2 (stereo not drawn)	-2	54*	23	38	1	-9
CCc1ccc(NC2=CC(=O)C(=O)c3ccccc32)cc1	40	19	93*	.	.	.
O=c1[nH]c2ccc(Cl)cc2c(-c2ccccc2)c1SC(=S)N1CCCCC1	2	77*	-5	4	5	-14
Cc1ccc(S(=O)(=O)Nc2cccc(C(=O)NCCCn3ccnc3)c2)cc1F	-13	2	12	.	.	.
CC(C(=O)Nc1ccon1)N1C(=O)c2ccccc2S1(=O)=O (stereo not drawn)	22	3	-8	.	.	-5

Assay outcomes deposited in PubChem by several laboratories.
